# Data taken from the supplement of paper PMC6555819.
# Experiments:
# Assay in all cases: PBM binding z-score (relative to random genomic background probes); higher = stronger binding; sequences stand for … in GC…GCGATTGACAGCGTAGAATGAAGG
# [1] = system: FXR:RXRa (NR concentration 270 nM, RXRa partner concentration 90 nM)
# Procedure, shortened: (§1)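 Custom Agilent 4×180K protein-binding microarrays carried double-stranded probes. Their 34-nt variable regions held direct-repeat seeds, single-nucleotide variants, half-site ablations and random human genomic background sequences. Arrays were incubated 1 h with ligand-free nuclear receptor dimers in PBS pH 7.4, 2% milk, 0.02% Triton X-100, 1 mM DTT, 0.2 mg/mL BSA and 0.4 mg/ml salmon testes DNA. Antibodies against each partner (one per run) detected binding, and scanned fluorescence was regression-normalized. Binding z-scores use random background probes as reference.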
# [2] = system: LXRa:RXRa (NR concentration 270 nM, RXRa partner concentration 90 nM)
# Procedure, shortened: as §1
# [3] = system: LXRa homodimer (NR concentration 270 nM)
# Procedure, shortened: as §1
# [4] = system: LXRb:RXRa (NR concentration 270 nM, RXRa partner concentration 90 nM)
# Procedure, shortened: as §1
# [5] = system: LXRb homodimer (NR concentration 270 nM)
# Procedure, shortened: as §1
# [6] = system: PPARa:RXRa (NR concentration 270 nM, RXRa partner concentration 90 nM)
# Procedure, shortened: as §1
# [7] = system: PPARg:RXRa (NR concentration 180 nM, RXRa partner concentration 90 nM)
# Procedure, shortened: as §1
# [8] = system: PPARg:RXRa 270nM:90nM, anti-RXR (NR concentration 270 nM, RXRa partner concentration 90 nM)
# Procedure, shortened: as §1
# [9] = system: PPARg:RXRa 30nM:10nM, anti-RXR (NR concentration 30 nM, RXRa partner concentration 10 nM)
# Procedure, shortened: as §1
# [10] = system: PPARg:RXRa 90nM:30nM, anti-RXR (NR concentration 90 nM, RXRa partner concentration 30 nM)
# Procedure, shortened: as §1
# [11] = system: PPARg:RXRa DBDmut IVT, anti-RXR (DBD mutation: RXRa K156A/R161A, NR concentration 270 nM, RXRa partner concentration 90 nM)
# Procedure, shortened: as §1
# [12] = system: PPARg:RXRa IVT, anti-PPARg (NR concentration 270 nM, RXRa partner concentration 90 nM)
# Procedure, shortened: as §1
# [13] = system: PPARg DBDmut:RXRa IVT, anti-PPARg (DBD mutation: PPARg1 K132A/R137A, NR concentration 270 nM, RXRa partner concentration 90 nM)
# Procedure, shortened: as §1
# [14] = system: PPARg DBDmut IVT, anti-PPARg (DBD mutation: PPARg1 K132A/R137A, NR concentration 270 nM)
# Procedure, shortened: as §1
# [15] = system: PPARg homodimer (NR concentration 180 nM)
# Procedure, shortened: as §1
# [16] = system: PXR:RXRa (NR concentration 270 nM, RXRa partner concentration 90 nM)
# Procedure, shortened: as §1
# [17] = system: PXR homodimer (NR concentration 270 nM)
# Procedure, shortened: as §1
# [18] = system: RARa:RXR (NR concentration 270 nM, RXRa partner concentration 90 nM)
# Procedure, shortened: as §1
# [19] = system: RARa homodimer (NR concentration 270 nM)
# Procedure, shortened: as §1
# [20] = system: RARb:RXRa (NR concentration 270 nM, RXRa partner concentration 90 nM)
# Procedure, shortened: as §1
Sequence,PBM binding z-score [1],PBM binding z-score [2],PBM binding z-score [3],PBM binding z-score [4],PBM binding z-score [5],PBM binding z-score [6],PBM binding z-score [7],PBM binding z-score [8],PBM binding z-score [9],PBM binding z-score [10],PBM binding z-score [11],PBM binding z-score [12],PBM binding z-score [13],PBM binding z-score [14],PBM binding z-score [15],PBM binding z-score [16],PBM binding z-score [17],PBM binding z-score [18],PBM binding z-score [19],PBM binding z-score [20]
TCATATAGGAAAAAGGTGAAAGTCGGTGTGGTAA,1.37,1.47,-0.216,1.38,-0.0192,2.87,3.05,5.37,5.19,5.73,2.92,1.79,1.1,0.104,1.49,0.859,0.327,1.63,1.43,1.57
TCATATCGGTAATACAGGTGAAAGTCGGCATCTA,0.812,0.733,0.448,0.822,0.305,1.58,0.895,2.79,3.92,3.03,2.51,1.96,1.47,0.852,1.2,0.46,0.585,0.605,1.17,0.527
AATACAGGGTCATCGTAGGCCAGATTACGCACAG,7.31,6.79,2.75,4.95,1.56,5.92,6.61,6.1,3.14,4.89,2.88,4.16,2.1,1.86,3.02,5.14,0.561,5.6,0.954,4.27
CGTCGAAGGTCAGCAGGTCAGTGAAAGCGACGTG,5.54,3.8,0.42,3.06,-0.433,4.76,4.28,4.81,1.5,2.88,2.98,3.25,-0.047,-1.4,4.2,3.44,0.233,4.8,1.59,5.24
AGTTAAAGTTCAGGACGAGGTAACGTAAAGCACG,3.69,3.97,1.7,1.91,0.474,2.83,2.49,3.2,1.18,2.14,-0.314,1.18,0.861,1.1,2.09,2.95,1.51,2.66,0.705,4.06
